Source: PubChem BioAssay
A number with no mark means an inactive call.

Assay: changes in parasitized red cell lysis, either direction – P. falciparum Indochina, OD700, 3 h, PSAC antagonist project, primary screen (AID 1156)
Conditions: P. falciparum-infected erythrocytes, osmotic lysis, higher = more signal, called active from +8 up or from −8 down

SMILES	z-score
CC1CC/C=C\[C@H]2OC34C=CCN(Cn5nnc6ccccc65)C(=O)[C@H]3N(C(CO)C(C)C)C(=O)[C@@H]4C2C(=O)O1 (some centres not stated)	0.752
C=CCOC(=O)[C@H]1[C@@H]2C(=O)O[C@@H](c3ccccc3)[C@@H](c3ccccc3)N2[C@@H](c2ccc(OCCOC(=O)[C@H]3C[C@H]4C(=O)N[C@@H](CC(C)C)C(=O)N4[C@H]3c3ccc(O)cc3)cc2)[C@]12C(=O)Nc1ccc(I)cc12	-0.483
COCCOC(=O)N1C(=O)[C@@]2(c3cc(C#CC4=CCCCC4)ccc31)[C@H](c1ccc(O)cc1)N1[C@H](c3ccccc3)[C@H](c3ccccc3)OC(=O)[C@H]1[C@@H]2C(N)=O	0.193
CN(C)CCCNC(=O)[C@@]1(c2ccc([N+](=O)[O-])cc2)CC(=O)N(C2CCCCC2)[C@@H]1c1ccc(CO)cc1I	-2.81
COCCOC(=O)N1C(=O)[C@@]2(c3cc(C#CCCO)ccc31)[C@H](C(=O)N1CCc3cc(OC)c(OC)cc3C1)[C@H]1C(=O)O[C@H](c3ccccc3)[C@H](c3ccccc3)N1[C@@H]2c1ccc(O)cc1	0.262
CCCC[C@@H]1C[C@H]1[C@@H](NC(=O)c1ccco1)c1ccc(C(=O)OC)cc1	0.394
CCCCCN1CC=CC23O[C@@H]4/C=C\CCCOC(=O)C4[C@H]2C(=O)N(CCCO)[C@@H]3C1=O (some centres not stated)	-1.43

Assay: plasmodial surface anion channel blockers, osmotic lysis – cell-based, P. falciparum Indochina, OD700, 18 h, primary screen (AID 1157)
Conditions: P. falciparum Indochina infected erythrocytes, osmotic lysis OD700, 18 h; higher = more signal, called active from +8 up or from −8 down

SMILES	z-score
COC(=O)C=C(CC(O)c1cccc(Cl)c1)OC (configuration not stated)	-0.936
COC(=O)[C@@]1(Cc2ccccc2)[C@H]2c3cc(C(=O)N4CCCC4)n(CC4CC4)c3C[C@H]2CN1C(=O)c1ccccc1	0.69
COCCOC(=O)N1C(=O)[C@@]2(c3cc(C#CCCO)ccc31)[C@H](c1ccc(OCCO)cc1)N1[C@H](c3ccccc3)[C@H](c3ccccc3)OC(=O)[C@H]1[C@@H]2C(=O)N1CCN(c2ncccn2)CC1	0.411
COC(=O)[C@@]1(Cc2ccc(F)cc2)[C@H]2c3cc(C(=O)N(C)C)n(Cc4ccc(S(C)(=O)=O)cc4)c3C[C@H]2CN1C(=O)c1ccccc1	0.739
CCC(CC)C(O)C1C=CC2C(=O)N(C)C(=O)C2N1Nc1ccccc1 (configuration not stated)	0.951
C=CCNC(=O)[C@@H]1[C@H]2C(=O)O[C@H](c3ccccc3)[C@H](c3ccccc3)N2[C@H](c2ccc(OCCO)cc2)[C@@]12C(=O)Nc1ccc(C#CCCO)cc12	0.812
O=C(NCc1ccc(F)cc1)[C@H]1C[C@H]2C(=O)N[C@@H](Cc3ccccc3)C(=O)N2[C@H]1c1ccc(O)cc1	0.498
COC(=O)[C@@]1(Cc2ccc(F)cc2)[C@H]2c3cc(C(=O)N4CCCC4)n(Cc4cc(C)n(C)n4)c3C[C@H]2CN1C(=O)c1ccccc1	0.742
C=CC[C@]1(C(=O)N2CCCCC2)N=C(c2ccc(OCCCO)cc2)O[C@H]1c1ccccc1	1.11
CN1C(=O)C2C=CC(C(O)C3CCCCC3)N(Nc3ccc([N+](=O)[O-])cc3[N+](=O)[O-])C2C1=O (configuration not stated)	0.532
C=C(C)C1C(=C)CN([C@H](CO)c2ccccc2)C1=O (some centres not stated)	-0.0396
N#Cc1ccc(NN2C(C(O)c3c(F)cccc3Cl)C=CC3C(=O)N(c4ccccc4)C(=O)C32)cc1 (configuration not stated)	1.51
[N-]=[N+]=Nc1ccccc1[C@H]1OC(c2ccc(OCCCO)cc2)=N[C@@]1(Cc1ccccc1)C(=O)O	7.43
O=C1NCC(=O)N2[C@@H]1C[C@@H](C(=O)O)[C@H]2c1cccc(OCCO)c1	0.572
COc1ccc(CCN2C(=O)[C@@]3(Cc4ccccc42)c2ccccc2C(=O)N(Cc2ccccc2C(F)(F)F)[C@H]3c2ccc(CO)cc2)cc1	-2.07
CN(C)C(=O)[C@]1(Cc2ccccc2CN=[N+]=[N-])N=C(c2ccc(OCCCO)cc2)O[C@@H]1c1ccccc1CN=[N+]=[N-]	-0.0196
CC(C)C[C@@H]1NC(=O)[C@H]2C[C@@H](C(=O)NCCCCCCN)[C@@H](c3ccc(O)cc3)N2C1=O	0.3
C=C(CCCC)/C(=C/C[C@@H](OC(C)=O)c1ccccc1OCCO)c1cnc2ccccc2c1	1.39

SMILES	z-score
COC(=O)[C@@]1(Cc2ccccc2)[C@H]2c3cc(C(=O)N4CCCC4)n(Cc4cccc5ccccc45)c3C[C@H]2CN1C(=O)c1ccccc1	1.3
[N-]=[N+]=NCc1ccccc1[C@@H]1OC(c2ccc(OCCCO)cc2)=N[C@]1(CCS(=O)(=O)c1ccccc1)C(=O)NCc1ccccc1	0.814
O=C1C[C@]2(c3ccc([N+](=O)[O-])cc3)C(=O)N(CCN3CCOCC3)c3cc(CO)ccc3[C@H]2N1C1CCCCC1	-0.507
O=C1O[C@@H](c2ccccc2)[C@@H](c2ccccc2)N2[C@@H](c3ccc(OCCO)cc3)[C@]3(C(=O)Nc4ccccc43)[C@@H](C(=O)NC[C@H](O)c3ccccc3)[C@H]12	0.779
Cc1ccc(C(C)CC(O)C2C=CC3C(=O)N(c4ccccc4)C(=O)C3N2Nc2ccc([N+](=O)[O-])cc2)o1 (configuration not stated)	1.49
CC(C)C[C@@H]1NC(=O)[C@@H]2C[C@H](C(=O)NCCCCCN)[C@H](c3cccc(OCCO)c3)N2C1=O	-2
C=C(CCCC)C(=O)CC[C@@H](OC(=O)c1cccnc1)c1ccc(CO)o1	0.258
COc1ccc(C(O)C2C=CC3C(=O)N(c4ccccc4)C(=O)C3N2Nc2ccc(C(C)C)cc2)cc1OCc1ccccc1 (configuration not stated)	1.47
CC(C)[C@@H](CO)NC(=O)[C@H]1[C@@H](c2ccccc2)N(c2ccccc2)O[C@@H]1C	-0.0146
O=C1c2ccccc2[C@](Cc2ccccc2I)(C(=O)NC2CC2)[C@H](c2ccc(CO)cc2)N1C1CCCCC1	1.36
CC1CC/C=C\[C@H]2OC34C=CCN(Cn5nnc6ccccc65)C(=O)[C@H]3N(C(CO)C(C)C)C(=O)[C@@H]4C2C(=O)O1 (some centres not stated)	0.527
C=CCOC(=O)[C@H]1[C@@H]2C(=O)O[C@@H](c3ccccc3)[C@@H](c3ccccc3)N2[C@@H](c2ccc(OCCOC(=O)[C@H]3C[C@H]4C(=O)N[C@@H](CC(C)C)C(=O)N4[C@H]3c3ccc(O)cc3)cc2)[C@]12C(=O)Nc1ccc(I)cc12	0.47
COCCOC(=O)N1C(=O)[C@@]2(c3cc(C#CC4=CCCCC4)ccc31)[C@H](c1ccc(O)cc1)N1[C@H](c3ccccc3)[C@H](c3ccccc3)OC(=O)[C@H]1[C@@H]2C(N)=O	-0.104
CN(C)CCCNC(=O)[C@@]1(c2ccc([N+](=O)[O-])cc2)CC(=O)N(C2CCCCC2)[C@@H]1c1ccc(CO)cc1I	0.037
COCCOC(=O)N1C(=O)[C@@]2(c3cc(C#CCCO)ccc31)[C@H](C(=O)N1CCc3cc(OC)c(OC)cc3C1)[C@H]1C(=O)O[C@H](c3ccccc3)[C@H](c3ccccc3)N1[C@@H]2c1ccc(O)cc1	0.222
CCCC[C@@H]1C[C@H]1[C@@H](NC(=O)c1ccco1)c1ccc(C(=O)OC)cc1	0.323
CCCCCN1CC=CC23O[C@@H]4/C=C\CCCOC(=O)C4[C@H]2C(=O)N(CCCO)[C@@H]3C1=O (some centres not stated)	-0.678
